Laboratory results published in the supplement of paper PMC8728848.
Many of the other results were omitted from the sample, so the strongest signals are more common in it than they were.

B1: Spy0252 (Streptococcus pyogenes), Q9A1I9_STRP1 (protein)
chain: MNMKKLASLAMLGASVLGLAACGGKSQKEAGASKSDTAKTEITWWAFPVFTQEKAEDGVGTYEKKLIAAFEKANPEIKVKLETIDFTSGPEKITTAIEAGTAPDVLFDAPGRIIQYGKNGKLADLNDLFTEEFTKDVNNDKLIQASKAGDTAYMYPISSAPFYMALNKKMLKDAGVLDLVKEGWTTDDFEKVLKALKDKGYNPGSFFANGQGGDQGPRAFFANLYSSHITDDKVTKYTTDDANSIKAMTKISNWIKDGLMMNGSQYDGSADIQNFANGQTSFTILWAPAQPGIQAKLLEASKVDYLEIPFPSDDGKPELEYLVNGFAVFNNKDEQKVAASKTFIQFIADDKEWGPKNVVRTGAFPVRTSYGDLYKDKRMEKIAEWTKFYSPYYNTIDGFAEMRTLWFPMVQAVSNGDEKPEDALKAFTEKANKTIKKTQ
B2: SRS2 (Toxoplasma gondii), O15695 (protein)
chain: MATRASLARQKTGAACLAVLTASPSVVAAKPWKRWVGVSVILASAFAVGVSAGPPYRYEPEKFTCRPKKGILSQWVSLLYQVQHNITFACEEATPVPTTLISEEHGLMVCAENMTPEECEANPAPLSAFLPGATKEWVTGDSVLTGLKISVPESQYPANAKSFRVGCRHNTKTGNTCMLTIHVEPRDPAVERQEARCSYTENSTLPKIFVTKDSNTMTLACGPHGAPMPESYTENYCSTPDTCDEKPFTSVIPGYLSKWFFGDPKSPLGARVRIPPEQIPSSPQINYFGCTGPTEGEGPKYNCTVPVPLGGGDPSEGSRPGGGSGGGKRGGGQGGGGSLAGFDFRQGSARHSLPSRMALSASALLAMTALAY

What was measured:
Assay in all cases: glycan array binding signal (z-score within array); higher = stronger binding
Conditions in all cases: glycan notation: IUPAC condensed, linker removed
Fuc(a1-2)Gal = molecular target: Fuc(a1-2)Gal
Summary of the method: (§1)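 Glycan array data were curated from 3228 arrays in the Consortium for Functional Glycomics database and kept only where the protein sequence was available. Glycan names were converted to IUPAC-condensed notation, and columns mapping to the same glycan were averaged. The binding signal is a within-array Z-score, averaged across arrays of the same protein sequence at different concentrations or buffers and across linkers. Negative Z-scores can be read as non-binding.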

Fuc(a1-2)Gal6S(b1-4)Glc = molecular target: Fuc(a1-2)Gal6S(b1-4)Glc
Summary of the method: as §1

[1] = molecular target: Fuc(a1-3)[Gal(b1-4)]GlcNAc(b1-2)Man(a1-6)[Gal(b1-4)GlcNAc(b1-2)Man(a1-3)]Man(b1-4)GlcNAc(b1-4)GlcNAc
Summary of the method: as §1

Fuc(b1-3)GlcNAc = molecular target: Fuc(b1-3)GlcNAc
Summary of the method: as §1

Gal(a1-3)Gal(b1-3)GlcNAc = molecular target: Gal(a1-3)Gal(b1-3)GlcNAc
Summary of the method: as §1

Gal(a1-4)Gal(b1-4)GlcNAc = molecular target: Gal(a1-4)Gal(b1-4)GlcNAc
Summary of the method: as §1

[2] = molecular target: Gal(b1-3)GlcNAc(b1-3)Gal(b1-4)GlcNAc
Summary of the method: as §1

[3] = molecular target: Gal3S(b1-3)[Fuc(a1-4)]GlcNAc
Summary of the method: as §1

Gal4S(b1-4)GlcNAc = molecular target: Gal4S(b1-4)GlcNAc
Summary of the method: as §1

Gal6S(b1-4)GlcNAc6S = molecular target: Gal6S(b1-4)GlcNAc6S
Summary of the method: as §1

GalNAc(a1-3)Gal = molecular target: GalNAc(a1-3)Gal
Summary of the method: as §1

[4] = molecular target: GalNAc(b1-3)Gal(a1-4)Gal(b1-4)GlcNAc(b1-3)Gal(b1-4)Glc
Summary of the method: as §1

Glc(a1-4)Glc = molecular target: Glc(a1-4)Glc
Summary of the method: as §1

[5] = molecular target: GlcNAc(b1-3)[GlcNAc(b1-6)]GalNAc
Summary of the method: as §1

GlcNAc3Prop(b1-4)GlcNAc = molecular target: GlcNAc3Prop(b1-4)GlcNAc
Summary of the method: as §1

Kdn(a2-3)Gal(b1-3)GlcNAc = molecular target: Kdn(a2-3)Gal(b1-3)GlcNAc
Summary of the method: as §1

[6] = molecular target: Man(a1-2)Man(a1-2)Man(a1-6)[Man(a1-3)]Man
Summary of the method: as §1

Man(a1-3)[Man(a1-6)]Man = molecular target: Man(a1-3)[Man(a1-6)]Man
Summary of the method: as §1

[7] = molecular target: Man(a1-3)[Man(a1-6)]Man(a1-6)[Man(a1-2)Man(a1-3)]Man(b1-4)GlcNAc(b1-4)GlcNAc
Summary of the method: as §1

[8] = molecular target: Man(a1-3)[Man(a1-6)]Man(a1-6)[Man(a1-3)]Man(b1-4)GlcNAc(b1-4)GlcNAc
Summary of the method: as §1

Man(a1-6)Man = molecular target: Man(a1-6)Man
Summary of the method: as §1

[9] = molecular target: Neu5Ac(a2-3)Gal(b1-3)GalNAc(b1-4)[Neu5Ac(a2-3)]Gal(b1-4)Glc
Summary of the method: as §1

[10] = molecular target: Neu5Ac(a2-3)Gal(b1-3)GlcNAc(b1-3)Gal(b1-3)GlcNAc
Summary of the method: as §1

[11] = molecular target: Neu5Ac(a2-3)Gal(b1-3)[Fuc(a1-4)]GlcNAc
Summary of the method: as §1

[12] = molecular target: Neu5Ac(a2-3)Gal(b1-3)[Neu5Ac(a2-3)Gal(b1-4)]GlcNAc
Summary of the method: as §1

[13] = molecular target: Neu5Ac(a2-3)Gal(b1-3)[Neu5Ac(a2-6)]GalNAc
Summary of the method: as §1

Neu5Ac(a2-3)Gal(b1-4)Glc = molecular target: Neu5Ac(a2-3)Gal(b1-4)Glc
Summary of the method: as §1

[14] = molecular target: Neu5Ac(a2-3)Gal(b1-4)GlcNAc(b1-2)Man(a1-3)[Neu5Ac(a2-6)Gal(b1-4)GlcNAc(b1-2)Man(a1-6)]Man(b1-4)GlcNAc(b1-4)GlcNAc
Summary of the method: as §1

[15] = molecular target: Neu5Ac(a2-3)Gal(b1-4)GlcNAc(b1-3)Gal(b1-4)[Fuc(a1-3)]GlcNAc
Summary of the method: as §1

[16] = molecular target: Neu5Ac(a2-3)Gal(b1-4)GlcNAc6S
Summary of the method: as §1

[17] = molecular target: Neu5Ac(a2-6)Gal(b1-4)GlcNAc(b1-2)Man(a1-6)[Gal(b1-4)GlcNAc(b1-2)Man(a1-3)]Man(b1-4)GlcNAc(b1-4)GlcNAc
Summary of the method: as §1

[18] = molecular target: Neu5Ac(a2-6)Gal(b1-4)GlcNAc(b1-3)Gal(b1-4)[Fuc(a1-3)]GlcNAc(b1-3)Gal(b1-4)[Fuc(a1-3)]GlcNAc
Summary of the method: as §1

[19] = molecular target: Neu5Gc(a2-6)Gal(b1-4)GlcNAc
Summary of the method: as §1

| Binder | glycan array binding signal (z-score) (Fuc(a1-2)Gal) | glycan array binding signal (z-score) (Fuc(a1-2)Gal6S(b1-4)Glc) | glycan array binding signal (z-score) [1] | glycan array binding signal (z-score) (Fuc(b1-3)GlcNAc) | glycan array binding signal (z-score) (Gal(a1-3)Gal(b1-3)GlcNAc) | glycan array binding signal (z-score) (Gal(a1-4)Gal(b1-4)GlcNAc) | glycan array binding signal (z-score) [2] | glycan array binding signal (z-score) [3] | glycan array binding signal (z-score) (Gal4S(b1-4)GlcNAc) | glycan array binding signal (z-score) (Gal6S(b1-4)GlcNAc6S) | glycan array binding signal (z-score) (GalNAc(a1-3)Gal) | glycan array binding signal (z-score) [4] | glycan array binding signal (z-score) (Glc(a1-4)Glc) | glycan array binding signal (z-score) [5] | glycan array binding signal (z-score) (GlcNAc3Prop(b1-4)GlcNAc) | glycan array binding signal (z-score) (Kdn(a2-3)Gal(b1-3)GlcNAc) | glycan array binding signal (z-score) [6] | glycan array binding signal (z-score) (Man(a1-3)[Man(a1-6)]Man) | glycan array binding signal (z-score) [7] | glycan array binding signal (z-score) [8] | glycan array binding signal (z-score) (Man(a1-6)Man) | glycan array binding signal (z-score) [9] | glycan array binding signal (z-score) [10] | glycan array binding signal (z-score) [11] | glycan array binding signal (z-score) [12] | glycan array binding signal (z-score) [13] | glycan array binding signal (z-score) (Neu5Ac(a2-3)Gal(b1-4)Glc) | glycan array binding signal (z-score) [14] | glycan array binding signal (z-score) [15] | glycan array binding signal (z-score) [16] | glycan array binding signal (z-score) [17] | glycan array binding signal (z-score) [18] | glycan array binding signal (z-score) [19] |
| --- | --- | --- | --- | --- | --- | --- | --- | --- | --- | --- | --- | --- | --- | --- | --- | --- | --- | --- | --- | --- | --- | --- | --- | --- | --- | --- | --- | --- | --- | --- | --- | --- | --- |
| B1 | -0.143 | -0.255 | -0.236 | -0.263 | -0.267 | -0.203 | -0.267 | -0.259 | -0.249 | -0.268 | -0.212 | 5.38 | 0.228 | -0.259 | 0.218 | -0.248 | -0.258 | -0.267 | -0.273 | -0.271 | -0.283 | -0.256 | -0.195 | -0.279 | -0.223 | -0.085 | 5.54 | -0.259 | 6.21 | -0.268 |  |  |  |
| B2 |  |  |  |  |  |  |  |  |  |  |  |  |  |  |  |  |  |  |  |  |  |  |  |  |  |  |  |  |  |  | -0.203 | 0.576 | -0.03 |
